# From PubChem BioAssay AID588397 (National Center for Advancing Translational Sciences (NCATS), 2011)
# Among all 1,300 compounds or so, about 1,000 (77%) were called active. About 7% were inconclusive and are not listed. The call rests on the fitted dose curve; in most records, active means well fitted inhibition curve with a large enough effect; inconclusive means small, poorly fitted or top-dose-only effect; inactive means no such curve, though single readings can be large or run the other way. So high a share suggests a set chosen from earlier hits. Some of the results follow.
# Assay: qHTS of small molecules that selectively kill Giardia lamblia: Hit Validation.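 Further: viability measured as ATP content by luminescence so killing lowers signal; trophozoites exposed to compounds for 48 h anaerobically at 37 °C; nearly all actives have a fitted effect of over 65% in size.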
# Conditions: Giardia lamblia trophozoite viability, dose-response; series mostly up to 38.3 µM
# Method in brief: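 Luminescent ATP signal served as the viability read-out, measured 15-30 min after adding ATP detection reagent to trophozoites that had been incubated with compounds for 48 hrs at 37 deg C anaerobically at 100 cells/well.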
# Potency means the concentration at half of the fitted maximal effect.
row,SMILES,Potency
1,CC(NC(=O)c1ccccc1F)c1nnc(SCC(=O)NC2CCCC2)n1C (stereo unspecified),inactive
2,CCC(C(=O)N1CCOCC1)n1nc(C)n2c(cc3cc(C)ccc32)c1=O (stereo unspecified),inactive
3,O=C(/C=C/c1ccc([N+](=O)[O-])s1)N1CCN(c2ccccc2)CC1,1.45 µM (active)
4,Cc1oc2c(c1C(=O)O)C(=O)c1ccccc1C2=O,3.26 µM (active)
5,Cn1c(-c2ccc(C(=O)c3ccccc3)s2)nc2ccccc21,3.26 µM (active)
6,CCOn1c(=O)c(-c2cccc([N+](=O)[O-])c2)[n+]([O-])c2ccccc21,1.03 µM (active)
7,CCCSc1nc2c(c(=O)n1CC)SC(C)C2 (stereo unspecified),inactive
8,O=C(Nc1ccc2c(c1)OCCO2)c1cc(-c2ccccn2)nc2ccc(Br)cc12,4.1 µM (active)
9,COC(=O)[C@]1(C)N[C@H](CN(C)S(=O)(=O)c2ccc(-c3ccccc3)cc2)[C@@H]2C(=O)N(Cc3ccccc3)C(=O)[C@@H]21,inactive
10,O=[N+]([O-])c1ccc(CSc2nnc(-c3cnccn3)o2)cc1,2.31 µM (active)
11,NC(=O)c1c(NC(=O)c2ccc([N+](=O)[O-])o2)sc2c1CCCC2,0.65 µM (active)
12,O=[N+]([O-])c1ccc(CSc2nnc(-c3cccnc3)o2)cc1,3.65 µM (active)
13,COC(=O)N/N=C/c1ccc([N+](=O)[O-])s1,4.1 µM (active)
14,COC(=O)c1sc(NC(=O)c2ccc(OC)cc2OC)nc1C,0.365 µM (active)
15,COc1cccc(-c2cc3nc4c(c(NCC(C)(C)CN(C)C)n3n2)CCCC4)c1,0.579 µM (active)
16,O=C1/C(=C/c2ccc(O)c([N+](=O)[O-])c2)SC(=S)N1Cc1ccccc1,1.45 µM (active)
17,CN(C)c1ccc(/C=C(/NC(=O)c2ccccc2)C(=O)N/N=C/c2ccc([N+](=O)[O-])c(O)c2)cc1,2.59 µM (active)
18,NCCCn1c(C(=O)c2cc(Cl)c(N)c(Cl)c2)c2ccccc2[n+]1[O-],1.3 µM (active)
19,CN(Cc1cccc(Cl)c1)C(=O)C1CCC(=O)N(C2CC2)C1 (stereo unspecified),inactive
20,O=[N+]([O-])c1cc(S(=O)(=O)N2CCCC2)ccc1N/N=C/c1ccncc1,2.31 µM (active)
21,Cc1cc(C)nc(N/N=C/c2ccc(Cl)cc2)n1,inactive

row,SMILES,Potency
1,CC(CSc1nnnn1-c1ccccc1)Cn1c(N2CCCC2)nc2c1c(=O)[nH]c(=O)n2C (stereo unspecified),0.183 µM (active)
2,CC(C)(C)c1cc(C(=O)N/N=C/c2ccc([N+](=O)[O-])s2)n[nH]1,3.65 µM (active)
3,O=[N+]([O-])c1ccc(/C=N/n2c(CO)nc3ccccc32)s1,0.65 µM (active)
4,Cc1ccc(CCNC(=O)CN2C(=O)COc3ccc(S(=O)(=O)N4CCOCC4)cc32)cc1,inactive
5,O=C(c1ccc([N+](=O)[O-])o1)N1CCN(c2nc3ccc(F)cc3s2)CC1,1.83 µM (active)
6,CCOc1ccccc1C(=O)Nc1ccc2nc(N3CCN(c4ncccn4)CC3)cc(C)c2c1,3.26 µM (active)
7,CN1CCN(C(=O)/C=C/c2ccc([N+](=O)[O-])o2)CC1,0.818 µM (active)
8,Cc1ccc(S(=O)(=O)CC(=O)Nc2ncc([N+](=O)[O-])s2)cc1,0.579 µM (active)
9,Cc1oc2c(c1C(=O)N1CCC(C)CC1)C(=O)c1ccccc1C2=O,3.65 µM (active)
10,O=C(CCN=C1NS(=O)(=O)c2ccccc21)OCC(=O)c1ccc(F)c(F)c1,inactive
11,CCc1nc2cc([N+](=O)[O-])c([N+](=O)[O-])cc2[nH]1,6.5 µM (active)
12,CC(C)C(=O)NC(=S)Nc1ccc(S(=O)(=O)N2CCCC2)cc1,inactive
13,CCn1c(=NC(=O)c2cccc(N3C(=O)CCC3=O)c2)sc2c(OC)ccc(OC)c21,2.31 µM (active)
14,Cc1cc(Nc2ccccc2)c2c([N+](=O)[O-])ccc(C)c2n1,0.259 µM (active)
15,Cc1nc2ccccn2c1C(=O)N/N=C/c1ccc([N+](=O)[O-])o1,1.83 µM (active)
16,CCn1cnc2c([N+](=O)[O-])c(NS(=O)(=O)c3ccc(C)cc3)ccc21,0.206 µM (active)
17,O=[N+]([O-])c1ccc(/C=N/Nc2ccnc3cc(Cl)ccc23)o1,2.05 µM (active)
18,Cc1c(NC(=O)c2ccc([N+](=O)[O-])o2)cccc1-c1nc2ncccc2o1,0.918 µM (active)
19,CN(Cc1ccccc1)C(=O)c1ccc([N+](=O)[O-])o1,3.65 µM (active)
20,Cc1cc(C)c2nc(NC(=O)c3ccc([N+](=O)[O-])o3)sc2c1,1.16 µM (active)
21,Cc1ccc(Nc2ccc([N+](=O)[O-])nc2[N+](=O)[O-])cc1,3.26 µM (active)

row,SMILES,Potency
1,Cc1ncc([N+](=O)[O-])n1CCOC(=O)NC(Nc1ccc(F)cc1)C(Cl)(Cl)Cl (stereo unspecified),0.46 µM (active)
2,COc1ccc(C2CC(c3ccccc3)Nc3ncnn32)cc1 (stereo unspecified),inactive
3,CS/C(Nc1cc(Cl)ccc1Cl)=C(/C#N)C(=O)c1ccco1,5.79 µM (active)
4,O=C1C[C@@H](c2ccc(O[C@@H]3O[C@H](CO)[C@@H](O)[C@H](O)[C@H]3O)cc2)Oc2cc(O)ccc21,inactive
5,O=C(Cc1csc(Nc2nc(=S)[nH]c3ccccc23)n1)NCCCN1CCN(c2ccccc2F)CC1,14.5 µM (active)
6,O=C(Nc1cccc(NC(=O)c2cccs2)c1)c1ccc([N+](=O)[O-])o1,0.729 µM (active)
7,COCCNc1cc(NCCOC)c([N+](=O)[O-])cc1[N+](=O)[O-],1.45 µM (active)
8,Clc1ccc(CSc2nc3ccncc3[nH]2)cc1,0.579 µM (active)
9,CC(OC(=O)c1ccc([N+](=O)[O-])s1)C(=O)NC1CCCCC1C (stereo unspecified),3.65 µM (active)
10,CCN(C(=O)COC(=O)c1cc(S(=O)(=O)N2CCc3ccccc32)ccc1OC)C1CCS(=O)(=O)C1 (stereo unspecified),inactive
11,O=C(Nc1ccc(N2CCOCC2)cc1)c1ccc([N+](=O)[O-])o1,0.579 µM (active)
12,O=[N+]([O-])c1ccc(N2CCN(CCO)CC2)c2ncccc12,1.45 µM (active)
13,O=C(NCc1nnnn1-c1ccc(F)cc1)c1ccc([N+](=O)[O-])o1,1.45 µM (active)
14,O=C(NNC(=O)c1cc(-c2ccncc2)nc2ccccc12)c1ccccc1O,inactive
15,COc1ccc(NC(=O)c2ccc([N+](=O)[O-])cc2[N+](=O)[O-])c(OC)c1,10.3 µM (active)
16,CCCC12CN3CC(C)(CN(C1)C3c1ccc([N+](=O)[O-])o1)C2=O (stereo unspecified),1.83 µM (active)
17,O=[N+]([O-])c1ccc(N2CCN(Cc3ccc([N+](=O)[O-])o3)CC2)cc1,0.516 µM (active)
18,CN(C)c1ccc2nsnc2c1[N+](=O)[O-],3.65 µM (active)
19,CC/C=C1/N=C2C(=O)N(C)C(=O)N=C2N(C)N1,0.13 µM (active)
20,CCC(C)Nc1ccc(NC(C)CC)cc1 (stereo unspecified),0.183 µM (active)
21,Cc1ccc(-c2ccc(/C=N/N3C(=O)C4C5C=CC(CC5)C4C3=O)o2)c([N+](=O)[O-])c1 (stereo unspecified),inactive

row,SMILES,Potency
1,O=C(c1ccc([N+](=O)[O-])o1)N1CCc2ccccc21,1.3 µM (active)
2,O=C(NCc1ccc(Cl)cc1)C1CCC(CNS(=O)(=O)c2ccccc2)CC1 (stereo unspecified),inactive
3,Cn1c(=NC(=O)c2cnccn2)sc2ccccc21,5.79 µM (active)
4,Cc1ccnc(NC(=O)c2ccc([N+](=O)[O-])s2)c1,3.65 µM (active)
5,CCN(CC(=O)NCc1cccs1)C(=O)c1ccc([N+](=O)[O-])o1,0.41 µM (active)
6,O=C1C(c2ccncc2)=C(O)c2ccccc21,9.18 µM (active)
7,c1ccc2cc3c(NCCN4CCOCC4)ccnc3cc2c1,1.83 µM (active)
8,COC(=O)c1sc(NC(=O)c2ccc([N+](=O)[O-])o2)c(C#N)c1C,0.29 µM (active)
9,O=[N+]([O-])c1cnc2ccccn12,2.05 µM (active)
10,CN(C(=O)c1ccc(N2CCCCC2)c([N+](=O)[O-])c1)C1CCS(=O)(=O)C1 (stereo unspecified),4.1 µM (active)
11,O=[N+]([O-])c1ccc(CN2CCN(c3ccc(Cl)cc3)CC2)o1,0.729 µM (active)
12,Cc1ccccc1C(=O)N1CCN(c2ccc(NC(=O)c3ccc([N+](=O)[O-])o3)cc2)CC1,0.818 µM (active)
13,COC(=O)c1sc(NC(=O)COc2cccnc2[N+](=O)[O-])c(C(=O)OC)c1C,4.1 µM (active)
14,Cc1cc(C)nc(N/N=C/c2ccc([N+](=O)[O-])o2)n1,1.3 µM (active)
15,O=C(/C=C/c1ccc([N+](=O)[O-])s1)N1CCCCC1,1.45 µM (active)
16,Cc1nnc(SCc2ccc([N+](=O)[O-])cc2)[nH]c1=O,2.31 µM (active)
17,COc1cc2nc(CN(C)Cc3ccc(C(C)(C)C)cc3)[nH]c(=O)c2cc1OC,5.16 µM (active)
18,CCCCCN=Cc1c(C)[nH]n(-c2nc3ccccc3s2)c1=O,3.26 µM (active)
